The values that follow come from PubChem BioAssay.

Values without a mark were called inactive. The source made the active and inactive calls.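 How the source made its calls, unless noted: active means inhibition above 50%; inactive means the rest.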

One test in a line: antimalarial activity against Dd2 strain (AID 2302;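 active means growth inhibition above 50% at the single 2 µM test dose, taken to imply half-maximal potency below 2 µM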;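 further: 0% = DMSO untreated growth and 100% = chloroquine plus artemisinin killed control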). The conditions noted are these: P. falciparum Dd2 in RBCs, LDH growth readout, 72 h; at 2 µM; active compounds read high.
For `COc1ccc2nc(C)cc(NN=Cc3cccc(Cl)c3)c2c1`, the growth inhibition is 100% (active). In the case of `FC(F)(F)c1ccc2nc(-c3ccc(-c4ccc(CNCC5CCCO5)cc4)cc3)[nH]c2c1` (stereo unspecified), the growth inhibition was 100% (active). Still for that read-out and setting: for `COc1ccc2c(NN=Cc3cccc([N+](=O)[O-])c3)ccnc2c1` the value was 99% (active); for `CC(C)(C)c1ccc2nccc(Nc3cccc(O)c3)c2c1`, 100% (active); for `COc1ccccc1-c1sccc1C(=O)NC1(c2cc(Cl)cc(Cl)c2)CCCC1`, 95% (active). Consider `COc1ccc(-n2ccnc2)cc1CNC1CCN(CC2Cn3c(=O)ccc4ccc(F)c2c43)CC1` (stereo unspecified), for which the growth inhibition is 18%. As for `COc1ccc(-c2nc(NC(=O)CSc3ccc([N+](=O)[O-])cc3)sc2C)cc1`, the growth inhibition was 100% (active). Same read-out and setting: the same measure for `Cc1cc(NN=Cc2ccc(F)cc2)c2cc(C(F)(F)F)ccc2n1`: 99% (active); for `NC1=NC2(CCCCC2)N(OCC2CCCCC2)C(N)=N1`: 49%.

Turning to `Cc1[nH]c(C)c(-c2ccc(OCc3cc(F)cc(F)c3)nc2)c(=O)c1Cl`, the growth inhibition was 97% (active). The same measure, in the same setting: for `O=C(Nc1cccc(CN2CCCN(CCc3ccccc3)CC2)c1)c1cc2ccccc2s1` the value was 39%. Regarding `O=C1NC(c2ccccc2)C2(CCN(CC(O)COc3cccc4ncccc34)CC2)O1` (stereo unspecified), the growth inhibition was 95% (active).

For `O=C(Nc1cccc(CN2CCN(Cc3cccc(O)c3)CC2)c1)c1cc2ccccc2s1`, the growth inhibition was 54% (active). With `O=S(=O)(Nc1ccc(-c2ccc(CN3CCCC3)cc2)cc1)c1cccc2cccnc12`, the growth inhibition is 10%. Turning to `CCCC(C)n1ccc2c3c(N)nc(N)nc3ccc21` (stereo unspecified), the growth inhibition was 91% (active).

For the molecule `CC(CN(C)C)C(=O)Nc1cccc(-c2ccc(-c3nc4ccccc4[nH]3)cc2)c1` (stereo unspecified), the growth inhibition is 25%. For the molecule `O=C(NCCCCN1CCC(c2ccc(-c3ccco3)cc2)CC1)c1ccc(NC(=O)c2ccc(Cl)cc2)cc1`, the growth inhibition is 97% (active). On the same count and under the same terms, for `CCc1ccc(NC(=O)c2ccc(CN3CCCN(CCC(C)C)CC3)cc2)cc1` the value was 25%; for `O=C(Nc1ccc(C(F)(F)F)cc1)Nc1cccc([N+](=O)[O-])c1`, 98% (active); for `CC(C)(C)c1ccc(CN(C[C@@H](O)CNS(=O)(=O)c2cc(Cl)cc(Cl)c2)C(C)(C)C)cc1`, 94% (active). As for `CCCCCN1CCCC(CNS(=O)(=O)c2ccc(C(=O)Nc3ccc(C(F)(F)F)cc3)cc2)C1` (stereo unspecified), the growth inhibition was -9%. On to `CC(C)(C)N1CCC(N(Cc2ccc(-c3ccc(C(F)(F)F)cc3)cc2)C(=O)Cn2c(CCc3cccc(F)c3F)cc(=O)c3cccnc32)CC1`, for which the growth inhibition is 63% (active). As for `CS(=O)(=O)NCCCNCc1ccc(-c2cccc(-c3nc4ccc(F)cc4[nH]3)c2)cc1`, the growth inhibition was 1%. For the molecule `OC[C@H]1CCCN1CC#Cc1cc2c(Nc3ccc(OCc4cccc(F)c4)c(Cl)c3)ncnc2s1`, the growth inhibition is 6%. Consider `Nc1ccc(-c2nc3ccc(-c4ccc5nc(-c6ccc(N)cc6)[nH]c5c4)cc3[nH]2)cc1`, for which the growth inhibition is 96% (active). As to `Cc1cccc2[nH]c(-c3ccc(-c4cccc(C(=O)NCCc5cn(C)cn5)c4)s3)nc12`, the growth inhibition is 17%.

The next test can be described thus: human hepatoma cell viability loss – ATP luminescence, cytotoxicity control for P. falciparum antimalarial project, primary screen (AID 2303).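 Further: 0% = DMSO wells and 100% = digitonin-killed cells.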 The conditions noted are these: HepG2 viability, 24-48 h, at 10 µM, active compounds read high.
`COC(=O)c1ccc(CCCNCC(O)c2cccc(C(F)(F)F)c2)cc1` (stereo unspecified): the inhibition was 0%.

Consider `O=C(Nc1cc(C(F)(F)F)cc(C(F)(F)F)c1)Nc1cc(C(F)(F)F)cc(C(F)(F)F)c1`, for which the inhibition is 5%. On to `COc1ccc2ncc(F)c(CCN3CCC(NCc4cc(Br)c5c(c4)OCCO5)CC3)c2n1`, for which the inhibition was 26%.

Regarding `O=C(Nc1ccc(F)cc1)c1nc2ccccc2nc1Cl`, the inhibition was 44%. Regarding `CCOC(=O)c1ccc(NC(=O)Nc2cccc(-c3cccc(-c4nc5ccccc5[nH]4)c3)c2)cc1`, the inhibition is 76% (active). Regarding `CCCCCCCCN1CCN(CCCCCCNc2c3ccccc3nc3ccccc23)CC1`, the inhibition was 100% (active). Still for that read-out and setting: the same measure for `CCC(C(=O)Nc1ccccc1)n1nc(-c2ccc(C)c(S(=O)(=O)N3CCCCC3)c2)ccc1=O` (stereo unspecified): -2%; for `CC(C)(C)c1ccc(CNC(=O)c2ccc(CNC3CCC(N)CC3)s2)cc1` (stereo unspecified): 41%; for `COc1ccc2nccc(N3CCC(CCNCc4cc5c(cn4)OCCO5)CC3)c2c1`: 26%.

For the molecule `O=C(NC1CCC(N2CCC(c3nc4ccccc4s3)CC2)CC1)c1cc2ccccc2[nH]1` (stereo unspecified), the inhibition is 23%.

In the case of `COc1cc(NC(=O)c2cccs2)c(OC)cc1NC(=O)Nc1cccc(Cl)c1`, the inhibition is 5%.

As to `CNC(=O)c1cc(S(=O)(=O)Nc2ccc(OC)cc2)cs1`, the inhibition was 11%. Turning to `CN(C)CCOc1ccc(N2CCN(CCCCNC(=O)c3ccc(NC(=O)c4ccc(Cl)cc4)cc3)CC2)cc1`, the inhibition was 13%. On the same count and under the same terms, for `C[C@@H]1CN(C(c2cccc(O)c2)c2cccc(C(=O)N(C)c3cccc(F)c3)c2)[C@@H](C)CN1C(c1cccc(O)c1)c1cccc(C(=O)N(C)c2cccc(F)c2)c1` (stereo partly specified) the value was 0%; for `COc1ccc2nc(C)cc(NN=Cc3cccc(Cl)c3)c2c1`, 13%. Consider `FC(F)(F)c1ccc2nc(-c3ccc(-c4ccc(CNCC5CCCO5)cc4)cc3)[nH]c2c1` (stereo unspecified), for which the inhibition was 33%. Take `COc1ccc2c(NN=Cc3cccc([N+](=O)[O-])c3)ccnc2c1`: the inhibition was -10%. Turning to `CC(C)(C)c1ccc2nccc(Nc3cccc(O)c3)c2c1`, the inhibition is 8%.

On to `COc1ccccc1-c1sccc1C(=O)NC1(c2cc(Cl)cc(Cl)c2)CCCC1`, for which the inhibition was -5%.

As to `COc1ccc(-n2ccnc2)cc1CNC1CCN(CC2Cn3c(=O)ccc4ccc(F)c2c43)CC1` (stereo unspecified), the inhibition is 25%.

Turning to `COc1ccc(-c2nc(NC(=O)CSc3ccc([N+](=O)[O-])cc3)sc2C)cc1`, the inhibition was -6%.

On to `Cc1cc(NN=Cc2ccc(F)cc2)c2cc(C(F)(F)F)ccc2n1`, for which the inhibition is 2%. In the case of `NC1=NC2(CCCCC2)N(OCC2CCCCC2)C(N)=N1`, the inhibition is 70% (active). In the case of `Cc1[nH]c(C)c(-c2ccc(OCc3cc(F)cc(F)c3)nc2)c(=O)c1Cl`, the inhibition is 20%. As to `O=C(Nc1cccc(CN2CCCN(CCc3ccccc3)CC2)c1)c1cc2ccccc2s1`, the inhibition was 37%. `O=C1NC(c2ccccc2)C2(CCN(CC(O)COc3cccc4ncccc34)CC2)O1` (stereo unspecified): the inhibition was 5%. As for `O=C(Nc1cccc(CN2CCN(Cc3cccc(O)c3)CC2)c1)c1cc2ccccc2s1`, the inhibition is 13%. For `O=S(=O)(Nc1ccc(-c2ccc(CN3CCCC3)cc2)cc1)c1cccc2cccnc12`, the inhibition was 37%. For `CCCC(C)n1ccc2c3c(N)nc(N)nc3ccc21` (stereo unspecified), the inhibition was 70% (active). In the case of `CC(CN(C)C)C(=O)Nc1cccc(-c2ccc(-c3nc4ccccc4[nH]3)cc2)c1` (stereo unspecified), the inhibition was 1%. In the case of `O=C(NCCCCN1CCC(c2ccc(-c3ccco3)cc2)CC1)c1ccc(NC(=O)c2ccc(Cl)cc2)cc1`, the inhibition was 26%. For the molecule `CCc1ccc(NC(=O)c2ccc(CN3CCCN(CCC(C)C)CC3)cc2)cc1`, the inhibition is 48%. For `O=C(Nc1ccc(C(F)(F)F)cc1)Nc1cccc([N+](=O)[O-])c1`, the inhibition is 20%. On the same count and under the same terms, for `CC(C)(C)c1ccc(CN(C[C@@H](O)CNS(=O)(=O)c2cc(Cl)cc(Cl)c2)C(C)(C)C)cc1` the value was 74% (active); for `CCCCCN1CCCC(CNS(=O)(=O)c2ccc(C(=O)Nc3ccc(C(F)(F)F)cc3)cc2)C1` (stereo unspecified), 51% (active). Turning to `CC(C)(C)N1CCC(N(Cc2ccc(-c3ccc(C(F)(F)F)cc3)cc2)C(=O)Cn2c(CCc3cccc(F)c3F)cc(=O)c3cccnc32)CC1`, the inhibition is 100% (active). The same measure, in the same setting: the same measure for `CS(=O)(=O)NCCCNCc1ccc(-c2cccc(-c3nc4ccc(F)cc4[nH]3)c2)cc1`: 15%. Regarding `OC[C@H]1CCCN1CC#Cc1cc2c(Nc3ccc(OCc4cccc(F)c4)c(Cl)c3)ncnc2s1`, the inhibition is 13%. Take `Nc1ccc(-c2nc3ccc(-c4ccc5nc(-c6ccc(N)cc6)[nH]c5c4)cc3[nH]2)cc1`: the inhibition was 45%.

Turning to `Cc1cccc2[nH]c(-c3ccc(-c4cccc(C(=O)NCCc5cn(C)cn5)c4)s3)nc12`, the inhibition is 27%.

The term inhibition denotes the change of the read-out against control, counted positive when it falls.
